Common to all, as to experiment: NCI-60 one-dose screen, 48 h (100 = growth as untreated, 0 = no growth, -100 = all killed)
Conditions in all cases: 10 µM unless noted

Experiment [1] relates to SR leukemia.
The test system of experiment [2] is RPMI-8226 leukemia.
In experiment [3] the test system is OVCAR-8 ovarian.
The test system of experiment [4] is OVCAR-5 ovarian.
Experiment [5] deals with OVCAR-4 ovarian.
The subject of experiment [6] is SK-OV-3 ovarian.
For experiment [7], the system named is OVCAR-3 ovarian.
Experiment [8] has as its system HS 578T breast.
For experiment [9], the system named is NCI/ADR-RES ovarian.
For experiment [10], the system named is T-47D breast.
Experiment [11] relates to BT-549 breast.
For experiment [12], the system named is MDA-MB-435 melanoma.
Experiment [13] has as its system SW-620 colon.
Experiment [14] deals with MCF7 breast.
Experiment [15] deals with HCT-116 colon.
The test system of experiment [16] is HCC-2998 colon.
The subject of experiment [17] is KM12 colon.
Experiment [18] relates to IGROV1 ovarian.

About 83,000 compounds went through this panel and 20% of them were active in at least one assay; those are over-represented in the sample as a whole.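 48-hour exposure, single concentration, 96-well plates; percent growth endpoint where 0 means no net growth. Active: below 10.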 A number with no mark means an inactive call. The source made the active and inactive calls.

Take `COc1ccc(C(O)c2cc3c(N)c(C(=O)Nc4cccc(Cl)c4)sc3nc2C)cc1` (centres undefined): the growth is 13.2% in experiment [1]; 15.8% in experiment [2]; 13.5% in experiment [3]; 28.5% in experiment [4]; 50.7% in experiment [5]; 19% in experiment [6]. Besides, the growth is 7.47% (active) in experiment [7]; -8.06% (active) in [8]; 13.2% in [9]; 42.2% in [10]; 38.3% in experiment [11]; 0.877% (active) in experiment [12]. Also, the growth was 27.1% in experiment [13]; 15.1% in experiment [14]; 10.3% in [15]; -19.9% (active) in experiment [16]; 9.91% (active) in experiment [17].
Turning to `O=C(Nc1cccnc1Nc1ccc(Cl)cc1)c1cn(Cc2ccc(F)cc2)nn1`, the growth in experiment [1] is 106%; in experiment [2], 85%; in [3], 96.2%; in experiment [4] it was 105%; in experiment [5] it was 89.8%; in experiment [6] it was 108%. Moreover, the growth in [18] was 107%; in experiment [8], 93.2%; in experiment [9] it was 96.2%; in [10] it was 90.5%; in experiment [11], 88%; in [13], 114%. Further, the growth in [14] was 92.8%; in [15], 84.6%; in experiment [16], 100%; in experiment [17] it was 102%.
Consider `Cc1cc(N2CCN(C)CC2)nc(NCc2cc(Nc3ccnc4cc(Cl)ccc34)ccc2F)n1`, for which the growth in experiment [1] is -32% (active); in experiment [2] it was -29.6% (active); in experiment [3], 6.32% (active); in experiment [4] it was -3.76% (active); in experiment [5] it was 14.9%; in experiment [6], 23%. In addition, the growth in experiment [7] is -46.8% (active); in experiment [8], 11%; in experiment [9] it was 18.7%; in [10], -56.1% (active); in experiment [11] it was 30.4%; in experiment [12], -43.6% (active). The growth is -18.6% (active) in [13]; -9.33% (active) in experiment [14]; -45.3% (active) in experiment [15]; -12.7% (active) in experiment [16]; 12.7% in experiment [17].
For the compound `C#CC#CC#CC#CC#CC#CC#CC#CC[C@H]1OC[C@@H](COC(=O)O[C@@H](C(=O)O[C@H]2C[C@@]3(O)[C@@H](OC(=O)c4ccccc4)[C@@H]4[C@]5(OC(C)=O)CO[C@@H]5C[C@H](O)[C@@]4(C)C(=O)[C@H](OC(C)=O)C(=C2C)C3(C)C)[C@@H](NC(=O)c2ccccc2)c2ccccc2)O1`, the growth in experiment [1] is 25.9%; in experiment [2], 26%; in [3], 59.7%; in experiment [4], 47%; in experiment [5] it was 68.3%; in experiment [6], 61.7%. Besides, the growth was 49.2% in experiment [18]; 44.3% in experiment [8]; 108% in experiment [9]; 53.4% in experiment [10]; 53.2% in [11]; -47.8% (active) in experiment [12]. For the same compound, the growth in experiment [14] was 33.7%; in experiment [15], 18%; in [16], 48.3%; in experiment [17], 16.7%.
For `CCn1cc(C2=C(c3cn(C)c4ncccc34)C(=O)NC2=O)c2cccnc21`, the growth in [1] was 59.4%; in [2], 85.2%; in [3] it was 82.5%; in [4], 102%; in experiment [5] it was 69.3%; in experiment [6] it was 41.6%. Moreover, the growth is 64.5% in experiment [18]; 32% in experiment [8]; 78.2% in experiment [9]; 29.8% in [10]; 32.9% in experiment [11]; 65% in [12]. Besides, the growth is 92.4% in [13]; 38.3% in experiment [14]; 70.9% in [15]; 91.4% in experiment [16]; 46.7% in experiment [17].
For the compound `O=C1N[C@@H]2[C@@H](O)[C@@H](O)[C@H](O)C[C@H]2c2cc3c(c(O)c21)OCCO3`, the growth is -2.37% (active) in experiment [1]; -28% (active) in experiment [2]; -13.8% (active) in experiment [3]; 3% (active) in experiment [4]; -8.78% (active) in [5]; -10.9% (active) in experiment [6]. Also, the growth in [7] is -13% (active); in experiment [8] it was -9.44% (active); in experiment [9] it was -0.441% (active); in [10] it was -15.8% (active); in experiment [11], -17.5% (active); in [12] it was 1.45% (active). For the same compound, the growth in [13] was 4.85% (active); in experiment [14], -13.3% (active); in experiment [15], -3.3% (active); in experiment [16], -46.2% (active); in experiment [17], -2.6% (active).
As for `COc1cc2ncnc(Nc3ccc(F)c(Cl)c3)c2cc1OCC(=O)N1CCN(c2ccc(F)cc2)CC1`, the growth in experiment [1] was 79%; in experiment [2] it was 98.8%; in experiment [3] it was 107%; in experiment [4] it was 60.6%; in experiment [5] it was 82%; in [6], 88.1%. Moreover, the growth was 46.9% in [18]; 89.3% in experiment [8]; 82.7% in experiment [9]; 75.2% in experiment [10]; 101% in experiment [11]; 96.5% in experiment [12]. For the same compound, the growth in experiment [13] was 101%; in [14], 83.8%; in experiment [15] it was 88.7%; in experiment [16], 98.1%; in experiment [17], 100%.
For the compound `Nc1c(C(=O)Nc2cccc3ncccc23)sc2nc3c(cc12)C(=O)CCC3`, the growth in experiment [1] is 41.4%; in [2] it was 59.6%; in experiment [3] it was 78.9%; in experiment [4], 69.8%; in [5], 71.1%; in experiment [6], 21.3%. Also, the growth in experiment [18] is 59%; in [8], 5.47% (active); in experiment [9] it was 72.8%; in [10], 49.3%; in [12], -18.2% (active); in experiment [13], 39.1%. The growth in [14] was 25.2%; in experiment [15], 44.1%; in [16], 75.8%; in experiment [17], 46.5%.
Consider `S=c1ssnc1-c1cccs1`, for which the growth in [1] was 98.6%; in experiment [2], 97.3%; in [3] it was 113%; in [4] it was 115%; in experiment [5] it was 99.8%; in experiment [6] it was 98.4%. In addition, the growth is -4.8% (active) in [18]; 46.6% in experiment [8]; 97.2% in experiment [9]; 92.6% in experiment [10]; 116% in [11]; 83.9% in experiment [12]. For the same compound, the growth is 91.6% in experiment [14], 89.4% in experiment [15], 98.4% in experiment [16] and 92.1% in experiment [17].

The record behind these values is PubChem BioAssay (NCI).
